From PubChem
An excerpt weighted towards active compounds, which were near 19% of everything screened.
IL-1B inflam inh: blocks inflammasome-driven IL-1 beta release. THP-1 LPS/ATP IL-1B secretion, AlphaLISA, 16 h; hits give low values. activity change, % at 57.5 µM. actives 4.7% (n = 360,000). AID 743279; in the data active means activity change below about -50%; inconclusive means mostly about -30% to -49%
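THP-1 cells pretreated 1 hr with compounds (up to 57.5 uM final), then stimulated with LPS (250 ng/mL final) plus ATP (1.25 mM final); secreted IL-1B measured by AlphaLISA after 16 hr, decreased signal indicating inhibition.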
DT40 TDP1 CPT: DT40-hTDP1 cell growth loss with CPT. Potency, µM (titrated, usually from 46.2 µM), without a hit: at the highest dose activity change, negative = growth inhibition, most hits filed as inhibitors. chicken DT40 Tdp1-/-;hTDP1 cells + 20 nM CPT, ATP luminescence, 48 h. actives 12% (n = 420,000); further: potency means the concentration at half of the fitted maximal effect; nearly all actives have a fitted effect of over 55% in size
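Chicken DT40 Tdp1-/- cells complemented with human TDP1, 400 cells/well, exposed to compounds plus 20 nM camptothecin for at least 48 h at 37 C; viability read as ATP content by CellTiter-Glo luminescence.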
TDP1 inh: TDP1 (human) enzyme inhibition. Q9NUW8. recombinant TDP1, AlphaScreen DNA substrate cleavage. Potency, µM (series often up to 130 µM), for the others: at the highest dose activity change, negative = inhibition, usual class: inhibitors. actives 0.28% (n = 350,000); further: potency means the concentration at half of the fitted maximal effect; nearly all actives have a fitted effect of over 40% in size
Target sequence (Q9NUW8 whole entry, looked up): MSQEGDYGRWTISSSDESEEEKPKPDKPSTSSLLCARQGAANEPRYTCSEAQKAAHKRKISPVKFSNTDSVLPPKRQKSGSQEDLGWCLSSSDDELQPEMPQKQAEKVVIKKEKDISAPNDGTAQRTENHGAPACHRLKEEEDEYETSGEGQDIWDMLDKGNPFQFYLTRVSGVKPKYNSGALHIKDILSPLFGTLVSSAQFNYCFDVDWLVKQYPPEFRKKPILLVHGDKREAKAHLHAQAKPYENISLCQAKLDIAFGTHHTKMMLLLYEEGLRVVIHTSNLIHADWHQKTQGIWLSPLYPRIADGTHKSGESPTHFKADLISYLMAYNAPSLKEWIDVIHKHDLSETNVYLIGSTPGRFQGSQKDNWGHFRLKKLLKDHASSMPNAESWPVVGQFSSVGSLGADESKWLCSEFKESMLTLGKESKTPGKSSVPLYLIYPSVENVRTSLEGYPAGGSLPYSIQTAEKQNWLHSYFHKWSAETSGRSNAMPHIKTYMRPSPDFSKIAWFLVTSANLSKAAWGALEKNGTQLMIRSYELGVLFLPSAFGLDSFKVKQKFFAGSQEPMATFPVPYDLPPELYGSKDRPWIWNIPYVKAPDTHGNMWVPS
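AlphaScreen read-out: signal falls as enzyme removes the 3' tyrosine-FITC from a 5'-biotinylated DNA oligo (15 nM, 5 min, RT). Enzyme was E. coli-made recombinant Tdp1 at 1 nM, exposed to compound for 15 min beforehand; beads 10 ug/ml, 10 min.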
TDP1 cell noCPT: qHTS for Inhibitors of human tyrosyl-DNA phosphodiesterase 1 (TDP1): qHTS in cells in absence of CPT | actives 15% (n = 420,000) | Potency, µM (highest dose often 46.2 µM), for inactives: at the top dose activity change, negative = growth inhibition, most hits filed as inhibitors | DT40 Tdp1-/- hTDP1 cells, no CPT, ATP luminescence, 48 h; further: potency means the concentration at half of the fitted maximal effect; nearly all actives have a fitted effect of over 55% in size
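Chicken DT40 Tdp1-/- cells stably complemented with human TDP1 were seeded at 400 cells/well with DMSO in place of 20 nM camptothecin. After compound pinning, cells grew at least 48 hr at 37 °C; viability read by CellTiter-Glo luminescence.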
Giardia killer: kills Giardia lamblia | activity change, % at 7.66 µM, hits read low | actives 0.15% (n = 340,000) | Giardia lamblia trophozoite viability; in the data active means activity change below about -80%; inconclusive means between about -30% and that limit;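 further: parasites exposed to compound for two days anaerobically before the ATP read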
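Giardia trophozoites, 100 cells per well, were exposed to compounds for 48 hrs at 37 deg C under anaerobic conditions; viability was then read as ATP content by bioluminescence after 15-30 min at room temperature.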
ELG1 DNA repair: blocks ELG1-dependent DNA repair in HEK293T cells; HEK293T ELG1-luciferase reporter, luminescence, 16 h; DNA damage induced by 5-fluorouridine; Potency, µM (top dose mostly 46.1 µM), inactives show at the highest dose activity change, negative = inhibition, actives largely listed as inhibitors; actives 2.3% (n = 330,000); AID 504467; further: potency means the concentration at half of the fitted maximal effect; nearly all actives have a fitted effect of over 55% in size
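HEK293T cells expressing luciferase-tagged ELG1 (2,000/well) received 5-Fluorouridine plus compound or DMSO for 16 hr at 37 °C. Luciferase was read by ONE-Glo luminescence after 30 min at room temperature.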
Starred values were filed as active, the others as inactive; u = inconclusive; x = no result given; ! = not confirmed by another sample. Unless noted, the call rests on the fitted dose curve; in most records, active means well fitted curve in the direction sought with a large enough effect; inconclusive means small, poorly fitted or top-dose-only effect, or another doubt; inactive means no such curve, though single readings can be large; an effect the other way counts as inactive or inconclusive. On the % scale 0 is the no-effect control and ±100 the full control effect.

SMILES	IL-1B inflam inh	DT40 TDP1 CPT	TDP1 inh	TDP1 cell noCPT	Giardia killer	ELG1 DNA repair
CCCOc1ccc(-c2nc3c(c(=O)[nH]c(=O)n3Cc3ccccc3)n2CCO)cc1OCC	1	u	6%	16µM*	12	-28%
Cc1ccc(C(=O)N2CCN(CCNC(=O)C(=O)NCc3ccc(Cl)cc3)CC2)cc1	0	16µM*	1%	u	-4	u
Cc1ccc(-c2n[nH]c(=O)c3ccccc23)cc1N	21	u	3%	-23%	-15	-29%
CCCN1CCN(CCCNC(=O)c2cc3c(=O)[nH]c4ccc(C)cc4c3s2)CC1	x	u	1%	16µM*	-2	6%
CCc1ccc(NC(=O)CN(c2ccc(C)cc2)S(=O)(=O)c2cccs2)cc1	x	-17%	-2%	-19%	x	x
Cc1ccc(NC(=O)CSc2nnc(-c3cccnc3)o2)c(C)c1	13	-2%	1%	-2%	-20	u
CCCCCCCCNC1=CC(=O)CC(C)(C)C1	13	u	2%	16µM*	8	5%
Cc1ccc(C)c(NC(=O)C2CCN(c3ncnc4c3nc3n4CCCCC3)CC2)c1	x	-11%	4%	2%	x	x
CCCOc1ccc(C2Nc3cccc4cccc(c34)N2)cc1	34	21µM*	x	6.5µM*	0	u
O=C(c1ccc(S(=O)(=O)N2CCCC2)cc1)N1CCCCCC1	0	-25%	4%	21%	5	0%
O=C(NCC1CCCN(Cc2cccc(C(F)(F)F)c2)C1)c1ccc(F)cc1 (stereo unspecified)	-24	-27%	4%	u	7	-12%
Fc1ccc(C(c2nnnn2Cc2cccs2)N2CCN(C3CCCCC3)CC2)cc1 (stereo unspecified)	u	u	5%	21µM*	5	1%
CC(=O)c1ccc(NS(=O)(=O)c2cc(-c3cnc(C4CC4)o3)ccc2C)cc1	66	13µM*	0%	u	-17	-12%
COc1ccc(S(=O)(=O)Cc2ccc(C(=O)NCc3ccccc3)o2)cc1	-3	-19%	2%	-11%	-5	0%
O=C(NC1CCC(=O)N(CCOc2ccccc2)CC1)OCc1ccccc1 (stereo unspecified)	0	u	x	11µM*!	6	-1%
Cc1ccccc1N1CC(c2nnc(NC(=O)c3ccco3)s2)CC1=O (stereo unspecified)	x	1%	1%	-14%	x	x
CC(C)(C)C1CCC(C(=O)Nc2nccs2)CC1 (stereo unspecified)	20	u	5%	23µM*	-5	u
CCc1ccc(-n2c(=O)c3c4c(sc3n(Cc3cc(=O)n5c(C)cccc5n3)c2=O)CCC4)cc1	x	u	-2%	12µM*	x	x
Cc1cc(C)c2cc(CN(CCCO)S(=O)(=O)c3ccccc3F)c(=O)[nH]c2c1	-11	-19%	7%	u	16	-11%
Cc1nn2c(-c3cccc(NC(=O)CSc4nc5ccccc5o4)c3)nnc2c2ccccc12	-17	12µM*	-2%	7.3µM*	1	u
Cc1ccc(CN2CCSc3ccc(C(=O)NCc4ccco4)cc32)cc1	u	u	8%	u	-7	u
OC(C1=CC(=Cc2ccncc2)c2ccccc21)c1ccncc1 (stereo unspecified)	-59*	u	x	16µM*	-8	x
Cc1ccc(NC(=O)CN(c2cc(C)cc(C)c2)S(=O)(=O)c2c(C)noc2C)nc1	-4	u	-4%	u	7	u
CN(C)Cc1ccccc1-c1ccc2ncnc(NC3CCNCC3)c2c1	x	u	5%	u	x	x
C=C1CCN(C(Cc2ccccc2)C(=O)O)S(=O)(=O)c2ccccc21 (stereo unspecified)	x	x	-4%	x	2	x
SMILES	IL-1B inflam inh	DT40 TDP1 CPT	TDP1 inh	TDP1 cell noCPT	Giardia killer	ELG1 DNA repair
Cc1ccc(C)c(NC(=O)CN(C)C(=O)[C@@H](NC(=O)c2ccc(C(C)(C)C)cc2)C(C)C)c1	-21	23µM*	-1%	18µM*	13	u
N#C/C(=C/c1ccc2c(c1)OCO2)C(=O)Nc1ccc(O)cc1	-21	7.3µM*	1%	12µM*	-3	u
O=C(CS(=O)(=O)c1ccc(Cl)cc1)Nc1nc2ccc(Br)cc2s1	x	u	5%	23µM*	x	x
Fc1ccc(-c2nc3ccc(Br)cn3c2Cc2ccccc2)cc1	28	u	x	u	x	x
Cc1ccc(NC(=O)c2cnn3c2NC(=C2CC2)C=C3C(F)F)cc1	x	-13%	x	-24%	x	x
COC(=O)Cc1c(C)c2ccc(O)c(CNCc3ccc(OC)c(OC)c3)c2oc1=O	40	-4%	x	-24%	-23	-6%
Cc1ccc2[nH]cc(C(c3ccccc3)c3ccc(C)s3)c2c1 (stereo unspecified)	x	u	9%	18µM*	x	x
S=c1[nH]nc(COc2ccccc2)n1/N=C/C=C/c1ccccc1	12	-11%	6%	-2%	1	13%
CCN1CCN(Cc2c(O)ccc3oc(C)c(C(=O)Nc4cccc(C(F)(F)F)c4)c23)CC1	x	15µM*	1%	u	x	x
O=C1S/C(=C/c2ccc(N3CCOCC3)o2)C(=O)N1Cc1c(F)cccc1Cl	0	u	7%	-28%	-5	u
COc1cc(-c2cnc3c(NC(C)=O)cc(-c4cccc(C(=O)NCCO)c4)cn23)cc(OC)c1OC	83	16µM*	x	10µM*	x	x
O=C(NCC(c1cccs1)N1CCOCC1)c1ccc(Cl)c(S(=O)(=O)N2CCOCC2)c1 (stereo unspecified)	52	-9%	7%	-25%	-5	u
COc1ccccc1/C=C/CN1CCCC(CCC(=O)NCc2ccc(F)c(F)c2)C1 (stereo unspecified)	-74*	u	1%	u	-6	-6%
Cc1sc(NC(=O)Cc2ccc3c(c2)OCO3)nc1-c1ccc2c(c1)CCN2C(=O)c1ccccc1F	u	18µM*	8%	8.2µM*	15	u
Cc1ccc(C(=O)C[n+]2ccc3ccccc3c2)cc1	20	u	2%	15µM*	2	u
CCNC(=S)NN=C1c2ccccc2-c2ccccc21	u	3.7µM*	10%	3.7µM*	-5	u
